CF NFkB inh: inhibitors of PAF-induced NF-kB signaling, primary screen, cell-based, GFP fluorescence, uHTS | KKLEB NF-kB-GFP reporter, GFP fluorescence overnight | inhibition, % at 5 µM | 360,000 compounds, 0.86% hits | AID 588850, 2011;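 active = at least 50% inhibition at 5 µM, scaled per plate between neutral and stimulator controls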;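 also: PAF is a Pseudomonas aeruginosa culture filtrate used as stimulus; plate controls were PAF-stimulated DMSO wells for no effect and unstimulated DMSO wells for full effect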
TROY NFkB inh: inhibitors of TROY-driven NF-kB signaling, primary screen, Q293 LMP1-TROYcd cells, NF-kB luciferase, uHTS; Q293 LMP1-TROYcd NF-kB luciferase reporter, 4 h; inhibition, % at 10 µM; 360,000 compounds, 0.98% hits;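 active = compounds whose plate-normalised and pattern-corrected inhibition of the luciferase reporter signal at the single screening dose is 50% or more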
HIF-2a inh: HIF-2a reporter inhibitors, primary screen, luminescence, 786-0 RCC cells. 786-0 RCC cells HIF-2a reporter, luciferase luminescence, overnight. inhibition, % at 18.8 µM. 360,000 compounds, 0.72% hits;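 active = inhibition of the luminescence signal of 40% or more relative to plate controls, in a single-dose primary screen at 18.75 µM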
KKLEB tox: cytotoxicity in KKLEB CF airway cells, primary screen, cytotoxicity control for CF NF-kB inhibitor project, cell-based, uHTS, fluorescence assay plates; 360,000 compounds, 0.36% hits; KKLEB CF airway cells viability, ATPlite luminescence, overnight; stronger effect = lower value; cells stimulated with P. aeruginosa culture filtrate; activity change (cytotoxicity), % at 5 µM; AID 602141, 2011;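 active = corrected activity change at or below -50% at 5 µM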
Peg3 prom inh: Peg3 promoter-driven luciferase inhibitors, primary screen, cell-based, HeLa, luciferase luminescence | 360,000 compounds, 1.7% hits | inhibition, % at 20 µM | AID 588405, 2011 | HeLa PEG-Prom luciferase reporter, overnight;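 active = inhibition of at least 50% at 20 µM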
TWEAK-Fn14 inh: inhibitors of TWEAK-Fn14 signaling, primary screen, luciferase reporter cells, uHTS | TWEAK-stimulated Fn14 reporter cells, luciferase luminescence, 8 h | inhibition, % at 10 µM | 360,000 compounds, 2% hits | AID 1159606, 2016; in the data active = inhibition above about 50%
Starred values were filed as active, the others as inactive; . = not tested or not shown. An excerpt weighted towards active compounds, which were near 4% of everything screened.

SMILES	CF NFkB inh	TROY NFkB inh	HIF-2a inh	KKLEB tox	Peg3 prom inh	TWEAK-Fn14 inh
CC1=NN(c2ccc(C)cc2)C(=O)/C1=C\C=C\c1ccccc1	-10	-5	24	13	46	94*
CC(=O)OC1COC(N2CCc3ccccc32)C(OC(C)=O)C1OC(C)=O (centres undefined)	9	2	-10	4	12	61*
O=C(COc1ccccc1)Nc1cccc(-c2nc3cc4ccccc4cc3[nH]2)c1	9	7	-300	-36	-18	77*
COc1cccc(/C=C2/Sc3ccc(C(=O)NCCN4CCCC4)cc3NC2=O)c1	8	-28	12	-6	91*	-37
CCOC(=O)c1c(-c2ccccc2)oc2ccc(OCC(O)CN(C)C)cc12 (centres undefined)	-4	-147	6	-1	105*	-55
O=C(Nc1cccc(O)c1)c1noc2c1CCc1ccccc1-2	5	46	-165	-44	-150	72*
N#CC1=C(N)C(C#N)(C#N)C(c2cccnc2)C2CC(c3ccccc3)CC=C12 (centres undefined)	69*	10	16	-22	12	61*
COc1ccc(NC(=O)N(C)[C@H]2C[C@H]3c4[nH]c5ccc(-c6ccc(OC)cc6)cc5c4CCN3C[C@H]2[C@H](C)O)cc1	22	-13	-62	1	98*	-44
COCCn1c(C)cc(C(=O)COC(=O)c2ccc(Br)o2)c1C	19	55*	-75	1	-181	55*
CCOC(=O)CCCC(=O)Nc1ncnc2c1C(c1ccccc1)c1c(ccc3ccccc13)O2 (centres undefined)	-11	13	25	4	36	-5
CC(CNC(=O)c1cc(COc2ccc3ncccc3c2)on1)c1ccccc1 (centres undefined)	21	54*	24	-22	48	60*
O=C(C[n+]1cc(Br)cc2ccccc21)c1ccc(Br)cc1	5	-3	25	-15	29	4
CCCc1cc(C(=O)O)c2ccccc2n1	-12	20	-6	8	8	8
COc1cc(NC(=O)Cn2cnc(C(=O)Nc3ccc(C)c(C)c3)n2)cc(OC)c1OC	8	-16	-23	0	-19	-4
O=C(Nc1nc(-c2cccs2)c(C(=O)C(F)(F)F)s1)c1ccccc1	43	60*	-118	-2	-18	56*
CCCCCc1cc(=O)oc2c(C(CCN3CCCCC3)c3cc(OC)c(OC)c(OC)c3)c(OC)cc(OC)c12 (centres undefined)	3	12	10	-9	90*	-46
Cc1cc(C)c(CN2CCN(C(=O)Cn3cnc4c(OCc5ccccc5)ncnc43)CC2)c(C)c1	20	33	-15	-7	25	48
O=C(CSc1nnc(-c2ccccc2F)o1)N1CCNC1=O	-15	-23	-217	5	-187	9
CCOC(=O)C1=CN(CC)S(=O)(=O)NC1c1cccc(OC)c1 (centres undefined)	16	0	7	-17	-6	9
CCN1CCC(O)(C(C(=O)O)c2ccccc2)CC1 (centres undefined)	-2	-10	7	0	12	3
Cc1cc(Oc2nc3c(C)cccn3c(=O)c2/C=C(\C#N)S(=O)(=O)c2ccccc2)ccc1Cl	26	0	21	-9	68*	11
COc1cc(C(=O)Nc2ccncc2)cc(OC)c1OC	14	-1	5	1	11	-7
O=C(Nc1ccccc1)N1CCCc2ccccc21	6	-1	-25	-14	-12	8
CCCCCCCC/C=C\CCCCCCCC(=O)NCCc1ccc(O)c(O)c1	59*	-23	18	6	-13	-11
CCC(C(=O)OCC(=O)NCc1ccc2c(c1)OCO2)c1ccccc1 (centres undefined)	2	-12	13	5	-8	1
SMILES	CF NFkB inh	TROY NFkB inh	HIF-2a inh	KKLEB tox	Peg3 prom inh	TWEAK-Fn14 inh
CCOC1=C2[C@@H](CN(S(=O)(=O)c3ccc(C)cc3)[C@H]2c2ccc(Cl)cc2)[C@H]2C(=O)N(c3ccccc3)C(=O)[C@H]2C1	12	-28	-4	2	5	16
CCOC(=O)c1[nH]c2cc3c(cc2c1NC(=O)CN1CCc2ccccc2C1)OCO3	-2	-45	-8	-4	68*	35
CCN1/C(=C/c2sc(-c3ccccc3C)c[n+]2C)Sc2ccccc21	34	47	-76	-36	38	63*
CC(C)(C)c1ccc(/C=C2\SC(=O)N(CCNC(=O)c3cccc(S(=O)(=O)N4CCOCC4)c3)C2=O)cc1	-3	84*	9	-22	17	93*
COCCNc1nc(NCc2ccc(NC(C)=O)cc2)c2sc(-c3ccccc3)cc2n1	-38	-69	-28	-54*	25	-52
CC(=O)c1ccc(-n2c(CCC(=O)O)ccc2-c2ccccc2)cc1	13	58*	-14	-9	20	76*
Cc1ccc(C(=O)CCS(=O)(=O)c2ccc(Br)cc2)cc1	10	-6	12	6	22	4
COC(=O)C1CCN(C(=O)c2ccc(OC)c(S(=O)(=O)N3CCCc4ccccc43)c2)CC1	-25	-3	17	3	12	18
CCCOc1ccc(/C=C/C(=O)OCC(=O)N(C)c2c(N)n(Cc3ccccc3)c(=O)[nH]c2=O)cc1OCC	-4	12	1	0	-7	10
O=C1C(Cl)=C(N2CCN(c3ccccc3[N+](=O)[O-])CC2)C(=O)c2ccccc21	30	41	23	-11	101*	39
COc1cc2sc(-c3ccccc3OC)c(-c3ccc(OCCN4CCCCC4)cc3)c2cc1OC	19	9	19	-30	89*	-37
CC(C)(C)OC(=O)NCCCCCNC(=O)c1[nH]cnc1C(=O)Nc1ccc(Cl)cc1	26	57*	0	-45	29	62*
Cc1cc(C(C)(C)C)cc(C)c1Cn1c2[n+](c3ccc(C(F)(F)F)cc31)CCCCC2	22	39	23	-21	56*	36
c1ccc(CSc2nc3ncccn3n2)cc1	-1	-20	-236	8	-176	-22
CC1CCCN(C(=O)c2ccc(S(=O)(=O)N3CCC(c4nc5ccccc5s4)CC3)cc2)C1 (centres undefined)	5	52*	-4	-4	-57	57*
CCN(CC)S(=O)(=O)c1ccc2c(c1)C(=NO)c1cc(S(=O)(=O)N(CC)CC)ccc1-2	43	50	38	-44	51*	30
COc1ccc(N2CCN(CCC(=O)c3ccc4ccccc4c3)CC2)cc1	15	-2	-4	-8	104*	-2
COc1ccccc1/C=C1\N=C(C(C)(C)C)OC1=O	-4	-12	10	9	-8	-9
